Calls of active or inactive are those of the source. The calls were made as follows: active = hit-call score of the fitted dose curve at least 0.9, where 1 is the maximum; inactive = score below 0.9.
Experiment: ATG_TA_CIS: Attagene CIS-FACTORIAL HepG2 Assay for human TA Basal Promoter (AID 2282964)
Settings: HepG2 Attagene CIS-factorial TA basal promoter reporter; actives raise or lower the signal
Procedure: ATG_CIS is a cell-based, multiplexed-readout assay that uses HepG2, a human liver cell line, with measurements taken at 24 hours after chemical dosing in a 24-well plate.ATG_TA_CIS is one of 52 assay component(s) measured or calculated from the ATG_CIS assay. It is designed to make measurements of mRNA induction, a form of inducible reporter, as detected with fluorescence intensity signals by Reverse transcription polymerase chain reaction (RT-PCR) and Capillary electrophoresis technology.Data from the assay component ATG_TA_CIS was analyzed into 1 assay endpoint. This assay endpoint, ATG_TA_CIS, was analyzed with bidirectional fitting relative to DMSO as the negative control and baseline of activity. Using a type of inducible reporter, measures of mRNA for gain or loss-of-signal activity can be used to understand the background control at the transcription factor-level as they relate to the gene . Furthermore, this assay endpoint can be referred to as a secondary readout, because this assay has produced multiple assay endpoints where this one serves a background control function. To generalize the intended target to other relatable targets, this assay endpoint is annotated to the background measurement intended target family, where the subfamily is internal marker.
Human liver HepG2 cells are transiently transfected with multiple reporter transcription units (MRTUs) in 6-well plates using FuGene 6 reagent (Roche; 3 ml FuGene/1 mg DNA). The MRTU constructs are regulated by a cis-regulating element (promoter). […] A major difference between the CIS and TRANS system is that in CIS activities of endogenous TFs are measured, whereas the TRANS assay evaluates changes in activities of exogenous, chimeric NR-Gal4 proteins. […] At the end of 24 hour incubation, total RNA was isolated using TriZol reagent (Invitrogen). The isolated RNA is then reverse-transcribed using oligo(dT) primer and Mo-MLV reverse transcriptase (Invitrogen) with DNAse I (Ambion) treatment for 30 min. The one-tenth of the produced cDNA was amplified by PCR using Taq DNA polymerase (Invitrogen) and two reporter sequence-specific primers. The PCR products were fluorescently labeled by primer extension with 6-arboxyfluorescein (6-FAM) 5'-labeled reporter sequence-specific primer (2 min at 95 C, 20 s at 68 C and 10 min at 72 C) and these products were digested with 5U of HpaI (New England Biolabs) for 2h at 37 C. The fragments were purified using Qiaquick PCR columns (Qiagen), analyzed on an ABI 3130xL genetic analyzer (Applied Biosystems) with peak positions identified by using a set of X-rhodamine (ROX)-labeled MapMarker1000 molecular weight standards (BioVentures). The raw capillary electrophoresis data was processed using Attagraph software (Attagene).

outcome, inactive:
Cc1cc(C)c(S(=O)(=O)O)cc1N=Nc1cc(S(=O)(=O)O)c2ccccc2c1O, C=C1CC[C@H]2C[C@@H]1C2(C)C, Cc1cccnc1, CC/C=C\CC1=C(C)CCC1=O, N#CCN(CC#N)CCN(CC#N)CC#N, O=C(O)/C=C/C(=O)O, CC1=CCCC(C)(C)C12CCC(C)O2 (stereo not given), CC[N+](CC)(CC(=O)Nc1c(C)cccc1C)Cc1ccccc1 (tested in a mixture with another compound), CCc1cc(C(N)=S)ccn1, OCCc1ccccn1, CCCCNC(N)=O, CO[Si](CCCNCCN)(OC)OC, CC(C)n1c(/C=C/[C@@H](O)C[C@@H](O)CC(=O)O)c(-c2ccc(F)cc2)c2ccccc21, O=C(O)/C=C\C(=O)O, CCCc1c(OCCCCc2nn[nH]n2)ccc(C(C)=O)c1O, O=C(Oc1ccccc1)c1ccccc1, COC(=O)[C@]1(C)CCC[C@@]2(C)[C@H]1CC=C1C=C(C(C)C)CC[C@@H]12, Sc1nc2ccccc2s1, C=C(C)C(=O)OCCCCCC, C=CN1CCCCCC1=O, CCC(C)C1N=C(C)C(C)S1 (stereo not given), Cc1ccccc1S(=O)(=O)O, CNC(=C[N+](=O)[O-])NCCSCc1csc(CN(C)C)n1, O=C1CCCCCCCCCCCCCC1, Cc1cc(O)cc(C)c1Cl, CC/C=C\CCCCCO, O=C1NC(=O)[C@@H]2CC=CC[C@H]12, OCCOCCOCCOCCOCCO, C=C(C)C(=O)OCC1CCCO1 (stereo not given), O=C(O)c1nc(Cl)c(Cl)c(Cl)c1Cl, CCCN[C@H]1CCc2nc(N)sc2C1, CC1=NN(c2cc(Cl)c(S(=O)(=O)O)cc2Cl)C(=O)C1N=Nc1ccc(S(=O)(=O)O)cc1 (stereo not given), CCCC(=O)OC/C=C(\C)CCC=C(C)C, OCCN(CCO)c1cccc(Cl)c1, CCCCC(CC)COC(=O)CS (stereo not given), C=CC(C)(CCC=C(C)C)OC(=O)c1ccccc1 (stereo not given), CCCCCCC1CCC(=O)O1 (stereo not given), NC(=O)c1ccc([N+](=O)[O-])cc1Cl, C=CCOC(=O)C(=C)C, CC(C)(C)NC(=O)[C@@H]1CN(Cc2cccnc2)CCN1C[C@@H](O)C[C@@H](Cc1ccccc1)C(=O)N[C@H]1c2ccccc2C[C@H]1O

Reference: PubChem BioAssay (EPA / NIEHS)
